# Laboratory results from PubChem BioAssay.
# Activity calls are given as the source filed them. Unless noted, no rule for the calls is given here.
# How the values were obtained:
# [1] = compounds binding Alexa647 anti-His antibody – biochemical, small-molecule microarray, 635 nm fluorescence, artefact control for SMM control protein annotation, primary screen (AID 1128); conditions: higher = more signal;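 also: score merges feature fluorescence with signal-to-noise for each printed compound spot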
# [2] = system: Human papillomavirus type 1a E7 protein (residues 1-88); test: HPV1a E7 small-molecule binders, primary screen, biochemical, small-molecule microarray, residues 1-88, 635 nm (AID 1129); conditions: small-molecule microarray binding, fluorescence 635 nm; higher = more signal
# [3] = biological target: Focal adhesion kinase 1 (Homo sapiens) (UniProt Q05397); test: PTK2 protein binding on printed compound slides – biochemical, small-molecule microarray, 635/667 nm fluorescence, BSA, DTT, primary screen (AID 1130); conditions: 635 nm fluorescence, higher = more signal;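 also: composite of spot emission at 667 nm and signal to noise over triplicate slides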
# Sequence of Focal adhesion kinase 1 (Homo sapiens) (Q05397 whole entry, looked up): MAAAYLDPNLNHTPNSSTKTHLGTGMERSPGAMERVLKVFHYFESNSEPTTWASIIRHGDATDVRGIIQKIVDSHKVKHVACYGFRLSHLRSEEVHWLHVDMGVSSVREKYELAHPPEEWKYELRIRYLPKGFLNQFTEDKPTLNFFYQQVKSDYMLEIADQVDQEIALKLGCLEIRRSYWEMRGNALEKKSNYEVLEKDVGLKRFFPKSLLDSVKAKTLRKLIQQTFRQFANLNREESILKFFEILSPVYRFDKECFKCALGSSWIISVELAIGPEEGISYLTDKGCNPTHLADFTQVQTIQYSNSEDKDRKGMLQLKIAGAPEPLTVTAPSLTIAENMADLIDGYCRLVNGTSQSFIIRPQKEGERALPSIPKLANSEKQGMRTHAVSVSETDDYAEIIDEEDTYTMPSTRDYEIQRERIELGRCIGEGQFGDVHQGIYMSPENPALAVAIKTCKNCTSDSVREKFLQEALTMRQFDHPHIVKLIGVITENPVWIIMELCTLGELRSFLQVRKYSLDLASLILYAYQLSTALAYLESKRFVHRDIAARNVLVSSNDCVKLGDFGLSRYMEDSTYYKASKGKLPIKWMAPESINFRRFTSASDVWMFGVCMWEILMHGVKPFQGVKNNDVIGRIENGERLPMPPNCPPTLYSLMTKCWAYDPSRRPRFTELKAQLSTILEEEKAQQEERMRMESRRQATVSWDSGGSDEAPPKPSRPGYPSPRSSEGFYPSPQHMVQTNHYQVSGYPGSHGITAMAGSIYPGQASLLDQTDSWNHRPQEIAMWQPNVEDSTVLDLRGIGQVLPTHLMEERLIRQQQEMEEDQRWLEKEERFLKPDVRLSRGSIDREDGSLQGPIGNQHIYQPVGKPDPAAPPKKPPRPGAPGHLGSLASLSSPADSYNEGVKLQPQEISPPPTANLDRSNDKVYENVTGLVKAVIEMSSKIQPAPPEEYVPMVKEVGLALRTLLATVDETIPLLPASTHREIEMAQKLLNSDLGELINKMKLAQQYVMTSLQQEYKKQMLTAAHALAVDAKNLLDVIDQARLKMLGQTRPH
# [4] = system: Fibrinogen (Alexa647-labelled); test: Alexa647-fibrinogen binding to printed small molecules – biochemical, small-molecule microarray, 635/667 nm fluorescence, artefact control for SMM control-protein annotation, profiling panel (AID 1131); conditions: fibrinogen-A647 binding fluorescence, higher = more signal;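 also: z-score merges 667 nm fluorescence with per-spot signal-to-noise over triplicate slides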
# [5] = biological target: Follistatin (Homo sapiens) (UniProt P19883); test: FST protein binding to printed compounds – biochemical, small-molecule microarray, 635/667 nm fluorescence, primary screen (AID 1132); conditions: 635 nm fluorescence, higher = more signal
# Sequence of Follistatin (Homo sapiens) (P19883 whole entry, looked up): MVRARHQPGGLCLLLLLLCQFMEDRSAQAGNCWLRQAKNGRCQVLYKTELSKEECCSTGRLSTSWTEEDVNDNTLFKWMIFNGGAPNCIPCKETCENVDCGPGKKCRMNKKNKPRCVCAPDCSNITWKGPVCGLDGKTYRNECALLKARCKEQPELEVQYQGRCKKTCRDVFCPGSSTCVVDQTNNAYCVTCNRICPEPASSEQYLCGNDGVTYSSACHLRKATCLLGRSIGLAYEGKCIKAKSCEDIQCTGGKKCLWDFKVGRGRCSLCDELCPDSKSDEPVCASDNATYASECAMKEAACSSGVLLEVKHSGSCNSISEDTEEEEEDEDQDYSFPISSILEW
# [6] = biological target: Fibroblast growth factor 2 (Homo sapiens) (UniProt P09038); test: basic fibroblast growth factor binding to printed compounds – biochemical, small-molecule microarray, 635/667 nm fluorescence, primary screen (AID 1133); conditions: FGF2, fluorescence 635/667, higher = more signal
# Sequence of Fibroblast growth factor 2 (Homo sapiens) (P09038 whole entry, looked up): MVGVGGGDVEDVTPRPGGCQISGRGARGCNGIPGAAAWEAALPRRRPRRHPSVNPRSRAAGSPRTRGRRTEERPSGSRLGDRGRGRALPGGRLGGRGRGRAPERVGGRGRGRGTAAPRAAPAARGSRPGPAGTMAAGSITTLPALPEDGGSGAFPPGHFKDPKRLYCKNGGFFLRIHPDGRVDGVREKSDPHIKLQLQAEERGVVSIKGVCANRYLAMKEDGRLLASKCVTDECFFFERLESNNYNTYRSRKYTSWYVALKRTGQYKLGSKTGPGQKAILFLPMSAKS
# [7] = JC-1 mitochondrial potential readout, lung cancer cells – cell-based, A549, JC-1 fluorescence, basal, 24 h, 100 nL, profiling panel (AID 1138); conditions: higher = more signal;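 also: A549 lung adenocarcinoma cells under basal conditions with no added stimulus; test concentration not given here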
# Lefty1 = Lefty1 protein binding to printed compounds – biochemical, small-molecule microarray, 635/667 nm fluorescence, primary screen (AID 1139); conditions: fluorescence 635/667, higher = more signal
# [8] = system: wheat germ agglutinin (Triticum aestivum), Alexa647-labelled; test: Alexa647-WGA lectin binding to printed small molecules – biochemical, small-molecule microarray, 635/667 nm fluorescence, artefact control for SMM control-protein annotation, profiling panel (AID 1140); conditions: WGA-A647 binding, 635 nm fluorescence, higher = more signal;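 also: score merges 667 nm feature emission with signal to noise over triplicate slides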
# [9] = biological target: Luciferin 4-monooxygenase (Photinus pyralis) (UniProt P08659); test: inhibition of purified Photinus pyralis luciferase – biochemical, luminescence, purified enzyme, 2006 set, primary screen (AID 1141); conditions: purified firefly luciferase, SteadyGlo luminescence, 30 min; higher = more signal, called active from +8 up or from −8 down;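 also: cell-free assay with purified firefly luciferase at 100 ng per well in PBS; test concentration not given here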
# Sequence of Luciferin 4-monooxygenase (Photinus pyralis) (P08659 whole entry, looked up): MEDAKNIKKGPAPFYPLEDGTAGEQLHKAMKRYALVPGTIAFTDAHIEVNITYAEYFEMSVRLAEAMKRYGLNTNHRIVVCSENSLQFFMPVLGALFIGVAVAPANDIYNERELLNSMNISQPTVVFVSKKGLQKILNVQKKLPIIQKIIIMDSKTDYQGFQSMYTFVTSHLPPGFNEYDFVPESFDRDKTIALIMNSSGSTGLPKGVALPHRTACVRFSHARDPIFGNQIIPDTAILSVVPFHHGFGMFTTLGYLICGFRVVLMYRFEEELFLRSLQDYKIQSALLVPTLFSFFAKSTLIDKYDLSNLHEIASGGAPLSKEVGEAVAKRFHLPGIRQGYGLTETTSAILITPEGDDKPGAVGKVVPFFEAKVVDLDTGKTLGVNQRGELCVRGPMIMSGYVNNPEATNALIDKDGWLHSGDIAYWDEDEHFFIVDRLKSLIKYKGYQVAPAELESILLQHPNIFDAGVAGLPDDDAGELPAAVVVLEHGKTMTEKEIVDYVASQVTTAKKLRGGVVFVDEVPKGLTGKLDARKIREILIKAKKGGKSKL
# [10] = system: Wnt5a (protein binding on small-molecule microarray); test: small molecules binding Wnt5a protein – biophysical, small-molecule microarray, 635/667 nm fluorescence, primary screen (AID 1142); conditions: 635 nm fluorescence, higher = more signal;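 also: fluorescence read at 667 nm with signal to noise per printed feature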
# [11] = ATP-based viability of Huh7 replicon cells – cell-based, CellTiter-Glo luminescence, basal, 48 h, cytotoxicity control for HCV replication inhibitor project, primary screen (AID 1143); conditions: higher = more signal, called active from +8 up or from −8 down;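 also: Huh7 hepatoma cells carrying a hepatitis C replication reporter with no stimulus; test concentration not given here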
# [12] = Pseudomonas biofilm growth suppression – PAO1 strain, BacTiter-Glo luminescence, LB-PBS, primary screen (AID 1144); conditions: P. aeruginosa PAO1 biofilm, 12 h, higher = more signal
# [13] = basal CRE-LacZ reporter activity in PC12 – cell-based, unstimulated, primary screen (AID 1145); conditions: no forskolin, luminescence, 4.5 h, higher = more signal, called active from +8 up or from −8 down
# [14] = forskolin-driven CRE-LacZ activity in PC12 – cell-based, CRE-LacZ reporter, forskolin-stimulated, primary screen (AID 1146); conditions: luminescence, 4.5 h, higher = more signal, called active from +8 up or from −8 down;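 also: PC12 cells with 6xCRE LacZ reporter stimulated by forskolin 10 µM; beta-galactosidase reporter signal reflecting CREB driven transcription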
# [15] = biological target: Streptavidin (Streptomyces avidinii) (UniProt P22629); test: compounds binding control protein streptavidin – biophysical, small-molecule microarray, 635/667 nm fluorescence, artefact control for SMM compound annotation, primary screen (AID 1147); conditions: higher = more signal;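 also: signal reflects streptavidin binding to arrayed compounds as a control protein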
# Sequence of Streptavidin (Streptomyces avidinii) (P22629 whole entry, looked up): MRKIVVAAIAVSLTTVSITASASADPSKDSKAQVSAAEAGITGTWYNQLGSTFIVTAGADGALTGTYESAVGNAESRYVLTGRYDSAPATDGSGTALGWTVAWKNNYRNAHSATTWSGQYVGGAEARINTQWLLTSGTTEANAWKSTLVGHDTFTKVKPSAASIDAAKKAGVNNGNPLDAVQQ
# [16] = probe aInhba binding on compound microarray – biochemical, small-molecule microarray, 635/667 nm fluorescence, primary screen (AID 1148); conditions: higher = more signal;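 also: score merges 667nm spot fluorescence with signal-to-noise for antibody binding to printed compounds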
# Torsin-1A (Homo sapiens) [17] = biological target: Torsin-1A (Homo sapiens) (UniProt O14656); test: TOR1A wild-type binding on microarray – cell lysate, small-molecule microarray, lysate, 635/667 nm, primary screen (AID 1149); conditions: COS7 hTOR1A-WT lysate, 635 nm fluorescence, higher = more signal
# Sequence of Torsin-1A (Homo sapiens) (O14656 whole entry, looked up): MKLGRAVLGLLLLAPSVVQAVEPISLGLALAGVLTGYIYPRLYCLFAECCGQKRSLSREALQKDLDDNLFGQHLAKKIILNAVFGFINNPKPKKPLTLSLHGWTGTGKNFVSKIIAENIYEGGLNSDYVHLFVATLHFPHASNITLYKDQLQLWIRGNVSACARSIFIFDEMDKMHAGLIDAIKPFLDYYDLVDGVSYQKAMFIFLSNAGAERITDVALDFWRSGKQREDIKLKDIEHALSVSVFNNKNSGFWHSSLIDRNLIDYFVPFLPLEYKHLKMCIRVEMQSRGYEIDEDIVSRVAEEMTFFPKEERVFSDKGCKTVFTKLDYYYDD
# Torsin-1A (Homo sapiens) [18] = biological target: Torsin-1A (Homo sapiens) (UniProt O14656); test: torsin A mutant lysate binding on microarrays – cell lysate, small-molecule microarray, COS7 lysate, 635/667 nm fluorescence, primary screen (AID 1150); conditions: COS7 hTOR1A mutant lysate, 635 nm fluorescence, higher = more signal;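 also: score pools 667 nm emission and signal to noise measuring lysate protein binding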
# [19] = system: Sonic hedgehog protein (Shh); test: Sonic hedgehog microarray binding compounds – biochemical, small-molecule microarray, 635/667 nm fluorescence, primary screen (AID 1151); conditions: 635 nm fluorescence, higher = more signal;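 also: Shh protein binding to compounds spotted on small-molecule microarray slides; score combines spot fluorescence intensity with signal-to-noise across triplicate slides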
compound,measurement,setting,value
Cc1cc(C)c(C(O)C2C=CC3C(=O)NC(=O)C3N2Nc2ccc(Cl)cc2Cl)c(C)c1 (stereo not given),composite z-score,[1],1.37
same,composite z-score,[2],1.22
same,composite z-score,[3],0.941
same,composite z-score,[4],0.966
same,composite z-score,[5],1.08
same,composite z-score,[6],0.752
same,z-score,[7],-0.318
same,composite z-score,Lefty1,-0.0986
same,composite z-score,[8],1.19
same,z-score,[9],-1.43 (inactive)
same,composite z-score,[10],0.0976
same,z-score,[11],-0.943 (inactive)
same,z-score,[12],-0.882 (inactive)
same,z-score,[13],-0.329 (inactive)
same,z-score,[14],-0.496 (inactive)
same,composite z-score,[15],1.64
same,composite z-score,[16],0.249
same,composite z-score,Torsin-1A (Homo sapiens) [17],0.148
same,composite z-score,Torsin-1A (Homo sapiens) [18],0.697
same,composite z-score,[19],-0.684
CC=CC(O)C1C=CC2C(=O)N(c3ccccc3)C(=O)C2N1Nc1ccccc1F (stereo not given),composite z-score,[1],0.817
same,composite z-score,[2],0.217
same,composite z-score,[3],0.451
same,composite z-score,[4],-1.06
same,composite z-score,[5],0.0954
same,composite z-score,[6],-0.189
same,z-score,[7],-1.05
same,composite z-score,Lefty1,-0.844
same,composite z-score,[8],0.0224
same,z-score,[9],0.597 (inactive)
same,composite z-score,[10],0.713
same,z-score,[11],-0.118 (inactive)
same,z-score,[12],0.103 (inactive)
same,z-score,[13],0.481 (inactive)
same,z-score,[14],1.23 (inactive)
same,composite z-score,[15],-0.0607
same,composite z-score,[16],0.572
same,composite z-score,Torsin-1A (Homo sapiens) [17],0.804
same,composite z-score,Torsin-1A (Homo sapiens) [18],0.42
same,composite z-score,[19],-0.371
C=CCC(OC(C)=O)[C@@H]1[C@@H](N(Cc2ccc(-c3cccc(C(F)(F)F)c3)o2)C(=O)c2ccc(-c3ccccc3)cc2)c2cc(OCCCO)ccc2N1C(=O)c1ccc2ccccc2n1 (stereo not given in full),composite z-score,[1],0.445
same,composite z-score,[2],-0.507
same,composite z-score,[3],0.0509
same,composite z-score,[4],0.401
same,composite z-score,[5],0.772
same,composite z-score,[6],-0.0036
same,z-score,[7],0.404
same,composite z-score,Lefty1,0.149
same,composite z-score,[8],-0.0763
same,z-score,[9],0.141 (inactive)
same,composite z-score,[10],-0.0222
same,z-score,[11],0.0285 (inactive)
same,z-score,[12],-0.171 (inactive)
same,z-score,[13],0.222 (inactive)
same,z-score,[14],0.53 (inactive)
same,composite z-score,[15],0.0257
same,composite z-score,[16],-0.0762
same,composite z-score,Torsin-1A (Homo sapiens) [17],-0.48
same,composite z-score,Torsin-1A (Homo sapiens) [18],-0.0764
same,composite z-score,[19],0.406
CC(c1ccccc1)C(O)C1C=CC2C(=O)N(c3ccccc3)C(=O)C2N1Nc1ccc([N+](=O)[O-])cc1 (stereo not given),composite z-score,[1],1.75
same,composite z-score,[2],1.25
same,composite z-score,[3],0.605
same,composite z-score,[4],1.03
same,composite z-score,[5],1.03
same,composite z-score,[6],0.328
same,z-score,[7],-0.915
same,composite z-score,Lefty1,0.44
same,composite z-score,[8],0.783
same,z-score,[9],1.58 (inactive)
same,composite z-score,[10],0.523
same,z-score,[11],-0.664 (inactive)
same,z-score,[12],-1.53 (inactive)
same,z-score,[13],-0.48 (inactive)
same,z-score,[14],0.624 (inactive)
same,composite z-score,[15],0.656
same,composite z-score,[16],0.118
same,composite z-score,Torsin-1A (Homo sapiens) [17],0.971
same,composite z-score,Torsin-1A (Homo sapiens) [18],0.29
same,composite z-score,[19],0.513
COc1ccc(NC(=O)O[C@H]2[C@H](OC(=O)Nc3ccccc3)[C@@H](OC(=O)Nc3ccccc3)[C@@H](OC)O[C@@H]2CO)cc1,composite z-score,[1],1.77
same,composite z-score,[2],1.21
same,composite z-score,[3],0.634
same,composite z-score,[4],0.825
same,composite z-score,[5],1.34
same,composite z-score,[6],1.72
same,z-score,[7],-0.506
same,composite z-score,Lefty1,0.512
same,composite z-score,[8],0.626
same,z-score,[9],0.0551 (inactive)
same,composite z-score,[10],1.48
same,z-score,[11],-4.91 (inactive)
same,z-score,[12],-1.81 (inactive)
same,z-score,[13],0.895 (inactive)
same,z-score,[14],-1.52 (inactive)
same,composite z-score,[15],0.0017
same,composite z-score,[16],0.0342
same,composite z-score,Torsin-1A (Homo sapiens) [17],0.66
same,composite z-score,Torsin-1A (Homo sapiens) [18],1.26
same,composite z-score,[19],1.17
Cc1ccc(S[C@]2(C(=O)NCC(F)(F)F)CC(=O)N(C3CCCCC3)[C@@H]2c2ccc(CO)cc2I)cc1,composite z-score,[1],0.21
same,composite z-score,[2],1.21
same,composite z-score,[3],0.543
same,composite z-score,[4],0.774
same,composite z-score,[5],0.969
same,composite z-score,[6],0.621
same,z-score,[7],2.17
same,composite z-score,Lefty1,0.465
same,composite z-score,[8],0.395
same,z-score,[9],-0.691 (inactive)
same,composite z-score,[10],-0.0208
same,z-score,[11],-1.76 (inactive)
same,z-score,[12],1.13 (inactive)
same,z-score,[13],0.622 (inactive)
same,z-score,[14],0.343 (inactive)
same,composite z-score,[15],0.864
same,composite z-score,[16],0.0074
same,composite z-score,Torsin-1A (Homo sapiens) [17],-0.357
same,composite z-score,Torsin-1A (Homo sapiens) [18],1.19
same,composite z-score,[19],0.834
COC(=O)c1c2oc(c1C(=O)OC)C(=O)N(C)Cc1cn(nn1)C[C@H](Cc1ccccc1)NC(=O)N[C@H](CO)CC2,composite z-score,[1],-0.0688
same,composite z-score,[2],-1.52
same,composite z-score,[3],-0.27
same,composite z-score,[4],-1.15
same,composite z-score,[5],-0.0414
same,composite z-score,[6],-0.438
same,z-score,[7],-0.209
same,composite z-score,Lefty1,0.244
same,composite z-score,[8],-0.272
same,z-score,[9],0.247 (inactive)
same,composite z-score,[10],-0.334
same,z-score,[11],0.336 (inactive)
same,z-score,[12],0.553 (inactive)
same,z-score,[13],0.148 (inactive)
same,z-score,[14],-0.324 (inactive)
same,composite z-score,[15],-0.403
same,composite z-score,[16],-0.0576
same,composite z-score,Torsin-1A (Homo sapiens) [17],-0.794
same,composite z-score,Torsin-1A (Homo sapiens) [18],-0.641
same,composite z-score,[19],0.624
O=C1O[C@@H](c2ccccc2)[C@@H](c2ccccc2)N2[C@@H](c3ccc(O)cc3)[C@]3(C(=O)Nc4ccc(C#CC5=CCCCC5)cc43)[C@@H](C(=O)NC[C@H](O)c3ccccc3)[C@H]12,composite z-score,[1],0.219
same,composite z-score,[2],1.19
same,composite z-score,[3],0.134
same,composite z-score,[4],0.925
same,composite z-score,[5],1.45
same,composite z-score,[6],1.69
same,z-score,[7],-0.945
same,composite z-score,Lefty1,0.907
same,composite z-score,[8],1
same,z-score,[9],-1.38 (inactive)
same,composite z-score,[10],0.361
same,z-score,[11],-3.48 (inactive)
same,z-score,[12],-1.16 (inactive)
same,z-score,[13],-0.0246 (inactive)
same,z-score,[14],-0.199 (inactive)
same,composite z-score,[15],0.212
same,composite z-score,[16],0.0833
same,composite z-score,Torsin-1A (Homo sapiens) [17],0.675
same,composite z-score,Torsin-1A (Homo sapiens) [18],0.677
same,composite z-score,[19],1.48
O=C1O[C@H](c2ccccc2)[C@H](c2ccccc2)N2[C@H]1[C@@H](C(=O)Nc1nc3ccccc3s1)[C@]1(C(=O)Nc3ccc(C#CC4(O)CCCCCC4)cc31)[C@H]2c1ccccc1OCCO,composite z-score,[1],1.41
same,composite z-score,[2],1.2
same,composite z-score,[3],0.193
same,composite z-score,[4],0.943
same,composite z-score,[5],1.3
same,composite z-score,[6],0.903
same,z-score,[7],-2.19
same,composite z-score,Lefty1,1.16
same,composite z-score,[8],0.742
same,z-score,[9],-0.62 (inactive)
same,composite z-score,[10],0.731
same,z-score,[11],-4.43 (inactive)
same,z-score,[12],0.0608 (inactive)
same,z-score,[13],0.346 (inactive)
same,z-score,[14],0.0053 (inactive)
same,composite z-score,[15],0.612
same,composite z-score,[16],0.27
same,composite z-score,Torsin-1A (Homo sapiens) [17],0.602
same,composite z-score,Torsin-1A (Homo sapiens) [18],0.597
same,composite z-score,[19],1.32
